# Screens (PubChem)
# GLP1R cytotox: cytotoxic in the GLP-1 receptor inverse agonist counter-screen. HEK293 cAMP-luciferase reporter cells, luminescence, 24 h. 0.13% of 410,000 active. Potency, µM (doses to about 38.3 µM), for the others: top-dose activity change, negative = inhibition, hits mostly inhibitors. AID 624418;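 note: loss of luciferase light is scored as toxicity; potency is the fitted concentration of half-maximal effect; % is set by controls: 0 for no effect and ±100 for the full control effect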
#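 Luminescence readout: signal drop marks cytotoxicity. Plated cells grew 12 h at 37 °C, 5% CO2, received 23 nL compound for 24 h, then got luciferase reagent, read after 12 min at RT.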
# GLP-1R inv ag: acts as inverse agonist at human GLP-1 receptor; P43220; HEK293 GLP-1R CRE-luciferase, luminescence, 24 h; GLP-1R form is constitutively active; Potency, µM (top dose mostly 38.3 µM), without a hit: at the highest dose activity change, negative = inhibition, hits mostly inhibitors; 1.6% of 410,000 active; AID 624417; note: potency is the fitted concentration of half-maximal effect; % is set by controls: 0 for no effect and ±100 for the full control effect; nearly all actives have a fitted effect of over 55% in size
#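 HEK293 cells stably co-expressing constitutively active GLP-1R and a cAMP-responsive luciferase reporter were seeded in DMEM with 10% Nu serum, given compounds after 12 h, and incubated 24 h at 37 deg C. Luminescence was then read.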
# D3 antag: blocks the human D3 dopamine receptor; P35462; D3R cells, DiscoveRx beta-arrestin luminescence, antagonist mode; active compounds read low; max response, negative = inhibition, %; 2.5% of 360,000 active; AID 652054; in the data active = max response below about -50%; inconclusive = no clear call, values can overlap the other calls; note: % is set by controls: 0 for no effect and ±100 for the full control effect
#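 Cells expressing the human receptor were seeded at 1500 cells/well, incubated overnight at 37 degrees C in 5% CO2, then exposed to library compounds with dopamine controls for 90 minutes at 37 degrees C before luminescent detection.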
# DRD3 agonist: agonists of human D3 dopamine receptor; AID 652048; 0.58% of 410,000 active; P35462; max activation, %; D3R DiscoveRx beta-arrestin cells, luminescence, 90 min; in the data active = max activation above about 30%; note: 0% is about no effect
#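 Agonist mode: compounds and dopamine controls were applied to plated cells for 90 min at 37 degrees C after an overnight attachment at 1500 cells/well. Luminescent read-out followed 30 - 60 minutes at room temperature with DiscoveRx detection reagent.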
# GLP-1R agonist: agonists of human GLP-1 receptor | P43220 | 0.007% of 380,000 active | Potency, µM (doses to about 45.6 µM), for inactives: top-dose activation, hits mostly activators | HEK293 GLP-1R CRE-luciferase, luminescence, 4-6 h; cells express a hypersensitive GLP-1R form; note: potency is the fitted concentration of half-maximal effect; % of control where 0% means no effect
# ClpP mod: qHTS Assay for Activators of ClpP. 1.9% of 340,000 active. Potency, µM (highest dose often 57.5 µM), for the others: top-dose activity change, negative = active. purified B. subtilis ClpP, FRET peptide cleavage, 20 min. ATP-dependent Clp protease proteolytic subunit (Bacillus subtilis (strain 168)), P80244. AID 651965, 2013; active = well fitted falling curve with a large enough effect; inconclusive = small, poorly fitted or top-dose-only effect; inactive = no such curve, though single readings can be large or run the other way; note: potency is the fitted concentration of half-maximal effect; the source files actives as falling curves though it sought activators and does not explain the sign; nearly all actives have a fitted effect of over 65% in size
# Target sequence (P80244 whole entry, looked up): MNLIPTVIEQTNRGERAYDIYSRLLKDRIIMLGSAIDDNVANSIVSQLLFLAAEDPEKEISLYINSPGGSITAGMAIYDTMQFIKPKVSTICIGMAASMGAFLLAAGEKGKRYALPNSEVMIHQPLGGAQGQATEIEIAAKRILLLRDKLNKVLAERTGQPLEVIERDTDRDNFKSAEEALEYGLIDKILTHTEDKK
#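 Buffer: 100 mM Tris/HCl pH8, 100 mM KCl, 0.05% low protease BSA, 2.5% glycerol, 0.01% Tween-20. ClpP 10 microg/mL final; 20 min RT; delta FRET normalized to ADEP and DMSO controls.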
# An asterisk follows results filed as active; ? = inconclusive; . = not tested or not shown. A selection: hits, their analogues and other compounds. The true share with any hit is near 5.7%. Unless noted, calls come from the whole dose curve; as a rule, active = well fitted curve in the direction sought with a large enough effect; inconclusive = small, poorly fitted or top-dose-only effect, or another doubt; inactive = no such curve, though single readings can be large; an effect the other way counts as inactive or inconclusive.
SMILES,GLP1R cytotox,GLP-1R inv ag,D3 antag,DRD3 agonist,GLP-1R agonist,ClpP mod
CCOC(=O)c1[nH]c2ccc(OC)cc2c1NC(=O)CCN1CCc2ccccc2C1,-19%,-33%,?,-16,4%,28µM*
Cc1ccc(C(O)c2ncc(-c3ccc(F)cc3)[nH]2)cc1F (centres undefined),1%,-23%,16,6,-1%,0%
COc1ccc(C(=O)Nc2ccc(-c3cc4ccccc4oc3=O)c(C)c2)cc1OC,0%,-22%,.,-20,.,4%
Cc1cccc(N2CCN(S(=O)(=O)c3ccc(-c4cnc(C5CC5)o4)cc3)CC2)c1C,0%,11µM*,.,-4,.,4%
CCc1ccccc1NC(=O)CSc1nc2c(oc3ccccc32)c(=O)n1C,-8%,6%,.,8,.,1%
O=C1C2C(C(=O)N1/N=C/c1cc(Br)cc([N+](=O)[O-])c1O)C1C=CC2C12CC2 (centres undefined),?,?,-70*,-30,-6%,-26%
CO/N=C(\C(=O)N[C@@H]1C(=O)N2C(C(=O)OCOC(=O)C(C)(C)C)=C(/C=C\c3scnc3C)CS[C@H]12)c1csc(N)n1,.,.,.,-11,.,.
COC(=O)C1=C(CN2CCN(C)CC2)NC(=O)NC1c1cc(C)ccc1C (centres undefined),-9%,0%,0,6,3%,2%
O=[N+]([O-])c1ccc(Cl)c(/C=N/N2CCN(Cc3ccccc3Cl)CC2)c1,1%,-9%,-51*,-26,9%,-1%
O=C(O)CN(c1ccccn1)S(=O)(=O)c1ccccc1,-9%,2%,9,-2,1%,28µM*
COc1cccc(C(=O)NCCS(=O)(=O)NC2CCCC2)c1,5%,-7%,-74*,-9,-4%,-8%
CCCNC(=O)C1(C)CCN(Cc2ccc(-c3ccccc3)o2)C1 (centres undefined),2%,8%,-79*,-23,-2%,-13%
CCOc1ccccc1NC(=O)c1ccc2c(c1)CCCN2S(C)(=O)=O,0%,17%,.,-6,.,1%
CC1Cn2c(C(=O)NCc3cccc(Br)c3)cc3cccc(c32)S1 (centres undefined),1%,?,.,8,.,32µM*
O=C(NCCc1ccc(F)cc1)Nc1ccc([N+](=O)[O-])cc1,-21%,4µM*,-21,-12,-3%,0%
O=C(O)/C=C/C(=O)N1CCN(c2cccc(Cl)c2)CC1,15%,-1%,-60*,-17,-4%,-3%
O=C(CSc1nc2c(oc3ccccc32)c(=O)n1-c1ccccc1)Nc1ccc(F)c(Cl)c1,-3%,-14%,.,8,.,-2%
CCOc1ccc(CC2S/C(=N/N=C/c3ccco3)NC2=O)cc1 (centres undefined),-4%,-12%,3,1,-1%,.
COC1CC2CCC(C)[C@](O)(O2)C(=O)C(=O)N2CCCCC2C(=O)OC(C(C)CC2CCC(O)C(OC)C2)CC(=O)C(C)/C=C(/C)C(O)C(OC)C(=O)C(C)CC(C)C=CC=C/C=C\1C (some centres undefined),.,.,.,.,1%,.
O=S(=O)(c1cccc(-c2nnc(SCc3nc4ccccc4s3)o2)c1)N1CCOCC1,0%,-14%,-15,-3,4%,28µM*
COc1cc(Br)c(C[N+]2(CCOCCC3CCC4CC3C4(C)C)CCOCC2)cc1OC (centres undefined),.,.,.,0,1%,.
CCCCCCSC1=C(C#N)C(c2ccc(O)cc2)CC(=O)N1 (centres undefined),-4%,5µM*,1,-4,?,-2%
CCc1ccccc1NC(=S)NC1CC2CCC(C1)N2Cc1ccco1 (centres undefined),-4%,-2%,-53*,-27,-4%,-3%
O=C(NCCN1CCCCC1)c1ccc(Cn2c(SCc3ccc(F)cc3)nc3cccnc32)cc1,0%,-19%,.,-9,.,32µM*
Cc1ccc(N2CC(C(=O)OCC(=O)Nc3c(C)cccc3C)CC2=O)cc1 (centres undefined),1%,2%,0,-3,-3%,1%
Cc1ccc(-n2nnc3c(=O)n(CC(=O)N4CCOCC4)cnc32)cc1,-8%,9%,-53*,-8,-3%,2%
